Compounds without any hit were thinned out: in the full panel of roughly 79,000, 15% have a hit. Unmarked numbers belong to inactive results. Activity calls are given as the source filed them. No stated cut-off is given here; in the data, active means growth inhibition above about 70%; inactive means the rest.
What was measured:
[1] = NCI Yeast Anticancer Drug Screen. Data for the rad50 strain (AID 155);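 further: 0% = growth of vehicle-only cultures of the same strain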; conditions: S. cerevisiae rad50 strain growth inhibition, hits give high values
Summary of the method: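 Relative growth inhibition (compound vs vehicle) was measured in yeast with a defined repair-gene alteration.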

[2] = NCI Yeast Anticancer Drug Screen. Data for the mec2-1 strain (AID 157); conditions: S. cerevisiae mec2-1 strain, hits give high values
Summary of the method: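 Strain: mec2-1 (DNA repair/cell cycle alteration). Compound exposure, then growth measured; inhibition expressed relative to vehicle.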

[3] = NCI Yeast Anticancer Drug Screen. Data for the sgs1 mgt1 strain (AID 161);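 further: 0% = growth of cultures given vehicle only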; conditions: S. cerevisiae sgs1 mgt1 strain, hits give high values
Summary of the method: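 Genetically altered yeast, compound exposure, growth inhibition relative to vehicle.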

[4] = NCI Yeast Anticancer Drug Screen. Data for the cln2 rad14 strain (AID 165);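 further: 0% = growth equal to vehicle treated cultures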; conditions: S. cerevisiae cln2 rad14 strain, hits give high values
Summary of the method: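 Compounds are applied to the cln2 rad14 yeast strain, and growth is then compared with that of vehicle-treated cultures to give inhibition.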

[5] = NCI Yeast Anticancer Drug Screen. Data for the bub3 strain (AID 167); conditions: S. cerevisiae bub3 mutant strain, hits give high values
Summary of the method: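 Screening used yeast with an engineered genetic alteration affecting cell cycle control. Compound-exposed cultures were compared with vehicle cultures, and reduced growth was taken as inhibition.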

[6] = NCI Yeast Anticancer Drug Screen. Data for the mlh1 rad18 strain (AID 175); conditions: S. cerevisiae mlh1 rad18 strain growth inhibition, hits give high values
Summary of the method: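 Read-out is yeast growth inhibition, calculated against vehicle-only controls. The compound was applied to a strain engineered with DNA damage repair alterations.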

[7] = at 5.0 µM (retest, dose inferred, filed as 0.5)
[8] = at 50.0 µM (retest, dose inferred, filed as 5.0)

SMILES	growth inhibition [1, 7]	growth inhibition [1, 8]	growth inhibition ([1]; at 50.0 µM)	growth inhibition [2, 7]	growth inhibition [2, 8]	growth inhibition ([2]; at 50.0 µM)	growth inhibition [3, 7]	growth inhibition [3, 8]	growth inhibition ([3]; at 50.0 µM)	growth inhibition [4, 7]	growth inhibition [4, 8]	growth inhibition ([4]; at 50.0 µM)	growth inhibition [5, 7]	growth inhibition [5, 8]	growth inhibition ([5]; at 50.0 µM)	growth inhibition [6, 7]	growth inhibition [6, 8]	growth inhibition ([6]; at 50.0 µM)
C/C=C1/C=CC2c3[nH]c4ccccc4c3CCN2C1 (centres undefined)	-152%	-150%	5.35%	-51%	-57%	-0.8%	-62%	-67%	2.95%	-62%	-72%	38%	-73%	-81%	-13.4%	-137%	-107%	13%
CC(C)(C)c1ccc(C(=O)C[n+]2ccc(Cl)c3ccc(Cl)cc32)cc1	0%	98% (active)	99% (active)	1%	99% (active)	99.3% (active)	0%	99% (active)	62.9%	-2%	97% (active)	53.5%	2%	98% (active)	-1.75%	1%	99% (active)	99.2% (active)
N#CC(c1ccc(Cl)cc1)c1ccc([N+](=O)[O-])cc1 (centres undefined)	-12%	52%	40.9%	-16%	37%	20.5%	2%	84% (active)	60.9%	-4%	53%	3.95%	2%	86% (active)	64.3%	-5%	88% (active)	45.5%
O=C1/C(=C/c2cccc(Br)c2)CCc2ccccc21	1%	26%	66.3%	8%	49%	18.4%	13%	58%	61.4%	-5%	16%	22.4%	44%	82% (active)	74.6% (active)	13%	64%	65.8%
O=C(Nc1cc(Cl)c(Cl)cc1Cl)C(=O)C(C(=O)c1ccc2ccccc2c1)C1OC(=O)c2ccccc21 (centres undefined)	17%	17%	67.7%	2%	2%	37.2%	15%	15%	63.9%	6%	6%	64.5%	-8%	-8%	59.2%	-14%	-14%	40%
COc1ccc2nc3cc(Cl)ccc3c(Nc3ccc(O)c(CN4CCN(C)CC4)c3)c2c1	25%	43%	66.9%	7%	-11%	-26.7%	8%	6%	32%	21%	2%	27.6%	8%	6%	-33.8%	13%	1%	-2.9%
CCC(CC)(c1ccc(C)cc1)c1ccc(C)cc1	-12%	99% (active)	99.5% (active)	-10%	99% (active)	99.2% (active)	-6%	99% (active)	98.8% (active)	-80%	99% (active)	77.2% (active)	22%	-55%	92.3% (active)	7%	99% (active)	99.6% (active)
Brc1ccc(N=Nc2ccc(-c3ccc[cH-]3)cc2)cc1.[Fe+2].c1cc[cH-]c1	3%	-3%	16.1%	4%	1%	6.65%	7%	-14%	6.3%	8%	11%	5.75%	6%	9%	45.4%	-2%	1%	14.7%

Reference: PubChem BioAssay (NCI)
